# Assay results published in PubChem BioAssay (Tox21).
# Results filed as inconclusive are left out. The source made the active and inactive calls. Calls come from the whole dose curve.
# Assay: qHTS assay to identify small molecule agonists of the NFkB signaling pathway - cell viability counter screen (AID 1159515); note: nearly all actives have a fitted effect of over 55% in size
# Conditions: NFkB-bla ME-180 viability, CellTiter-Glo luminescence, 5 h; series mostly up to 61 µM
# From the text: National Center for Advancing Translational Sciences [NCATS]
# NIH Chemical Genomics Center [NCGC]
# U.S. Environmental Protection Agency [EPA]
# National Institutes of Environmental Health Sciences [NIEHS]
# National Toxicology Program [NTP]
# U.S. Food and Drug Administration [FDA]
# Transcription factors and their stimulated target gene expression play pivotal roles across many cellular processes including responses to environmental stimuli. Proper regulation of associated pathways is critical to maintain cell health and function. Constitutive activation of transcription factor pathways has been implicated in tumors as it may block cellular functions such as apoptosis and lead to invasion and metastasis. One important transcription factor that stimulates gene expression in response to cytokines, UV radiation, and other stimuli is nuclear factor-kappa B (NFkB). To measure activation of the NFkB pathway, the CellSensor NFkB-bla ME-180 cell line (Life Technologies, Carlsbad, CA) that stably expresses beta-lactamase reporter gene under the regulation of a NF-kB response element was used. This assay allows measurement of the NFkB pathway activity induced by compounds in a ME-180 cell line. This system quantitates NF-kB activity using a FRET-based assay system where beta-lactamase expression disrupts FRET, allowing for fluorescent measurement of activity. This cell line has been used to screen the Tox21 10K compound library and to identify compounds that induce the NFkB pathway activity. The cytotoxicity of the Tox21 compound library against the NFkB-bla ME-180 cell line was tested in parallel by measuring cell viability using the CellTiter-Glo assay in the same wells.
# Tox21 Assay Protocol Summary:
# NFkB-bla ME-180 cells were dispensed at 2,000 cells/6 uL of assay medium per well into black wall/clear-bottom 1536-well plates using a Multidrop Combi (ThermoFisher Scientific, Waltham, MA) dispenser. After the assay plates were incubated at 37 C and 5% CO2 for an overnight, 23 nL of compounds dissolved in DMSO, positive controls or DMSO only was transferred to the assay plate by a Pintool station (Kalypsys, San Diego, CA). The assay plates were incubated at 37 C and 5% CO2 for 5 hr. One uL of LiveBLAzer B/G FRET substrate (Life Technologies) was added using a Flying Reagent Dispenser (Aurora Discovery, San Diego, CA) and the plates were incubated at room temperature for 1.5 hr. Fluorescence intensity (405 nm excitation, 460 nm and 530 nm emissions) was measured using an Envision plate reader (PerkinElmer, Shelton, CT). For cytotoxicity, 3 ul/well of CellTiter-Glo reagent was added into the assay plates using an FRD. After 30 min incubation at room temperature, the luminescence intensity was measured using a ViewLux plate reader (PerkinElmer).
row,SMILES,outcome
1,CC(C)(Cc1c[nH]c2ccccc12)NCC(O)COc1ccccc1C#N (stereo not given),inactive
2,Cc1c(N=C=O)cccc1N=C=O,inactive
3,COc1ccnc2c1CCCCC2S(=O)c1nc2ccccc2[nH]1 (stereo not given),inactive
4,O=C(O)c1ccccc1-n1cc(C(=O)O)c(=O)c2cc(Nc3c(F)cc(F)cc3Cl)c(Cl)cc21,inactive
5,N#C[C@@H]1CC(F)(F)CN1C(=O)CNC1CC2CCC(C1)N2c1ncccn1 (stereo not given in full),inactive
6,CCOC(OCC)OCC,inactive
7,CCOC(=O)CC(O)(CC(=O)OCC)C(=O)OCC,inactive
8,NC(=O)c1ccccc1C(N)=O,inactive
9,COc1ccc(/C(C)=C/C(=O)O)c(OC)c1,inactive
10,O=[N+]([O-])c1ccccc1CCO,inactive
11,CCOc1ccc(NC(C)=O)cc1N,inactive
12,O=[N+]([O-])c1ccc(Cl)cc1Cl,inactive
13,C=CC(=O)OCCCCCCCCCC,inactive
14,C=CC(O)CCCCC (stereo not given),inactive
15,CC(C)C[C@H](NC(=O)[C@H](Cc1ccccc1)NC(=O)c1cnccn1)B(O)O,inactive
16,C=C[Si]1(C)O[Si](C)(C=C)O[Si](C)(C=C)O[Si](C)(C=C)O1 (stereo not given),inactive
17,C/C(=C(\CCO)SS/C(CCO)=C(\C)N(C=O)Cc1cnc(C)nc1N)N(C=O)Cc1cnc(C)nc1N,inactive
18,Clc1cccc(C(c2ccc3nc[nH]c3c2)n2ccnc2)c1 (stereo not given),inactive
19,CC(O)C(C)O (stereo not given),inactive
20,C[C@]12CCC(=O)C=C1[C@@H]1C[C@@H]1[C@H]1[C@@H]3[C@@H]4C[C@@H]4[C@@]4(CCC(=O)O4)[C@@]3(C)CC[C@@H]12,inactive

row,SMILES,outcome
1,CCOCCn1c(N2CCCN(C)CC2)nc2ccccc21,inactive
2,C=C(C)C(=O)OCCCCCCCCCCOC(=O)C(=C)C,inactive
3,CCCCOc1ccc(N)cc1,inactive
4,N#Cc1ccc(CC(=O)c2cccc(C(F)(F)F)c2)cc1,inactive
5,O=C(Nc1ccccc1)c1cc([N+](=O)[O-])ccc1Cl,inactive
6,CC(=O)OCC(=O)[C@@]1(O)CC[C@H]2[C@@H]3CCC4=CC(=O)C=C[C@]4(C)[C@@]3(F)[C@@H](O)C[C@@]21C,inactive
7,Nc1ccccc1Nc1ccccc1,inactive
8,O=c1c2ccccc2oc2ccccc12,inactive
9,CCCCCCCCCCCCCCCCC(=O)O,inactive
10,C=C[Si](OCC)(OCC)OCC,inactive
11,COc1ccc(C(=O)Nc2ccccc2)cc1[N+](=O)[O-],inactive
12,O=[N+]([O-])c1cccc(I)c1,inactive
13,O=S(=O)(O)c1cc(Cl)c(Cl)cc1Cl,inactive
14,CCOc1ccccc1O,inactive
15,CC(COc1ccccc1)NC(C)C(O)c1ccc(O)cc1 (stereo not given),inactive
16,Oc1ccc(Oc2ccccc2)cc1,inactive
17,CCCCCCCCCCCCCCCCN,inactive
18,CCOc1cc(OCC)c(C(C)=O)cc1OCC,inactive
19,CCc1ccc(C(=O)C(C)CN2CCCCC2)cc1 (stereo not given),inactive
20,Nc1ccc(-c2ccc(F)cc2)cc1,inactive
